The results in this text go back to PubChem BioAssay (Tox21).

Structures are written as SMILES. Records with an inconclusive call do not appear. Unmarked numbers belong to inactive results. Active and inactive are the calls of the source. Calls follow the shape of the full dose curve.
% is scaled to controls: 0 for no effect and ±100 for the full control effect.

Tested on in the first assay: not listed separately
The assay is described as follows: qHTS assay to identify small molecule antagonists of the estrogen receptor alpha (ER-alpha) signaling pathway - cell viability counter screen (AID 743074).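 Also: HEK293 cells carrying ER-alpha-UAS-bla reporter stimulated with 17beta-estradiol; nearly all actives have a fitted effect of over 45% in size.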 The conditions noted are these: ERalpha-bla HEK293 viability, CellTiter-Glo luminescence, 18 h; series mostly up to 69.4 µM; activity, negative = cytotoxicity: at the top concentration. For orientation: qHTS replaces the single test concentration by a dilution series.
Turning to `Nc1cc(Cl)cc(S(=O)(=O)O)c1O`, the “activity, negative = cytotoxicity” value is 10.5% [at 79.1 µM].

Take `CCCCCCCC/C=C\CCCCCCCC(=O)OC[C@@H](O)[C@H]1OC[C@H](O)[C@H]1O`: the Potency result is “inactive”.

`CCCCC(=O)N(C)C`: the “activity, negative = cytotoxicity” value was 16.2%.

As for `CN(C)CCCNCCC#N`, the “activity, negative = cytotoxicity” value was 10%.

Consider `C=COCCOCCOC=C`, for which the “activity, negative = cytotoxicity” value is 14.4%.

On to `Cc1ccc(S(=O)(=O)NC(=O)NC2CCCCCCC2)cc1`, for which the “activity, negative = cytotoxicity” value is -8.54%.

Turning to `OC(CCN1CCCCC1)(c1ccccc1)c1ccccc1`, the “activity, negative = cytotoxicity” value was -21%.

As for `C[N+](C)(C)CC(O)CCl` (stereo not given), the “activity, negative = cytotoxicity” value was -9.36% [at 79.1 µM].

The target of the next assay is Estrogen receptor (Homo sapiens) (UniProt P03372). The assay is described as follows: qHTS assay to identify small molecule agonists of the estrogen receptor alpha (ER-alpha) signaling pathway (AID 743075).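 Also: HEK293 GripTite cells with ER-alpha and UAS-driven beta-lactamase reporter.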 Particulars: HEK293 ER-alpha-UAS-bla, beta-lactamase FRET ratio, 18 h; series mostly up to 70.1 µM; activation: at the top concentration.
Estrogen receptor (Homo sapiens), sequence (P03372 whole entry, looked up): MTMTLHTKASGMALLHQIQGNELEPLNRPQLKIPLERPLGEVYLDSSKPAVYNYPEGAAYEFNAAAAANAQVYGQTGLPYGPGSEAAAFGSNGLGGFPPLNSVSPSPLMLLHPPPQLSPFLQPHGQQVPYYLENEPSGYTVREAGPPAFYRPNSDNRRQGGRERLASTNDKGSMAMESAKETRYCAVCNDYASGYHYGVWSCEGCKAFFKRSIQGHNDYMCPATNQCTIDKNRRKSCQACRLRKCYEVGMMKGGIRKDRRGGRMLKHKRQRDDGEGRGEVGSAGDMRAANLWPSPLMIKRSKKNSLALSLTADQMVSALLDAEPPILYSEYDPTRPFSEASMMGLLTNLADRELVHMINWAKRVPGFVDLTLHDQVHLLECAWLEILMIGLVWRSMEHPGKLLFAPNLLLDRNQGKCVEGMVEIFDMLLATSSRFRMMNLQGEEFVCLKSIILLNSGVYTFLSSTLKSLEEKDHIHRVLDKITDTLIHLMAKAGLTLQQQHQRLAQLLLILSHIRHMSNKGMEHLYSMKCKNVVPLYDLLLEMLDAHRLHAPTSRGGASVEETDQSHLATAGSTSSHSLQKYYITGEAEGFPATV
For the compound `O=C(O)c1ccccc1C(=O)OCc1ccccc1`, the “activation” value was -2.71%.

Take `C[C@H](CCC(=O)O)[C@H]1CC[C@H]2[C@@H]3[C@H](O)C[C@@H]4C[C@H](O)CC[C@]4(C)[C@H]3C[C@H](O)[C@]12C`: the Potency result is “inactive”.

With `CC(CC(=O)O)CC(C)(C)C` (stereo not given), the “activation” value was 0.352%.

For `CCCOCCOCCOCCO`, the “activation” value is -1.86%.

In the case of `COc1ccc(/C=N/NC(=O)c2ccncc2)cc1OC`, the “activation” value was 3.15%.

In the case of `C1=C\CC/C=C\CC/1`, the “activation” value is -0.919% [at 79.1 µM].

`O=C(O)/C=C/c1ccccc1`: the Potency entry was “inactive”.

Regarding `Nc1ccc(S(=O)(=O)Nc2ccccn2)cc1`, the “activation” value is -0.345% [at 32.9 µM].

Take `O=S(=O)(O)CCO`: the “activation” value was 1.93% [at 79.1 µM].

As for `CCN(CCC#N)c1ccccc1`, the “activation” value was -2.4%.

Consider `CCCCCC(=O)OCC`, for which the “activation” value was -0.769%.

Regarding `COCC(=O)Nc1c(I)c(C(=O)NCC(O)CO)c(I)c(C(=O)N(C)CC(O)CO)c1I` (stereo not given), the “activation” value is -1.1% [at 32.9 µM].

Consider `CN(C)CCOCCN(C)CCO`, for which the “activation” value was -1.12%.

Turning to `CCc1nccnc1C`, the “activation” value was 2.67%.

For the compound `CC(=O)c1ccc(OCC(=O)N2CCCCC2)cc1`, the “activation” value is -1.58%.

Turning to `Nc1cc(Cl)cc(S(=O)(=O)O)c1O`, the “activation” value was -5.72% [at 79.1 µM].

On to `Cc1ccccc1C(=O)N1CC/C(=N\OS(=O)(=O)O)c2ccc(Cl)cc21`, for which the “activation” value was -2.26%.
